Results filed as inconclusive are left out. Some structures have more than one record in an assay (separate samples or runs), and their calls can disagree. Values without a mark were called inactive. Active and inactive are the calls of the source. The call rests on the fitted dose curve; in most records, active means well fitted curve in the direction sought with a large enough effect; inconclusive means small, poorly fitted or top-dose-only effect, or another doubt; inactive means no such curve, though single readings can be large; an effect the other way counts as inactive or inconclusive.

For one assay, the system named is MCC-13. Put plainly: qHTS assay to identify novel small-molecules to repurpose for Merkel cell carcinoma treatment (AID 1296009). Further: nearly all actives have a fitted effect of over 60% in size. As to conditions: MCC and control cell lines, CellTiter-Glo viability, 72 h; series mostly up to 46 µM. A digest of the protocol:
(§1)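 Cells were treated for 72 hr at 37 degree celsius with compounds in 8- or 11-point dose response. Viability was read by CellTiter-Glo luminescence, normalized to no-cell (cytotoxicity) and DMSO controls.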

Another assay has as its system MCC-26. The assay is described as above. The following applies: MCC and control cell lines, CellTiter-Glo viability, 72 h; series mostly up to 46 µM. A digest of the protocol:
as §1
In general terms: Cellular ATP, detected with luciferase, serves as a proxy for viable cell number.

A further assay has as its system MKL-2. The assay is described as above. As to conditions: MCC and control cell lines, CellTiter-Glo viability, 72 h; series mostly up to 46 µM. Put shortly: as §1
The test system of the next assay is UISO. Described as above. As to conditions: MCC and control cell lines, CellTiter-Glo viability, 72 h; series mostly up to 46 µM. A digest of the protocol:
as §1

The subject of another assay is WaGa. The description is as above. As to conditions: MCC and control cell lines, CellTiter-Glo viability, 72 h; series mostly up to 46 µM. Put shortly: as §1
Another assay has as its system C33A. Briefly: Primary qHTS to identify gynecologic anti-cancer compounds using libraries of approved drugs and bioactive compounds (AID 1345084). Further: nearly all actives have a fitted effect of over 55% in size. Further: potency means the concentration at half of the fitted maximal effect. The following applies: Gynecologic cancer cell panel viability, ATPlite luminescence, 48 h; series mostly up to 57.5 µM. A digest of the protocol:
(§2)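 48 h compound exposure at 37 C, 5% CO2; five-point qHTS. ATPlite luminescence readout of cell ATP.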
A general note: qHTS replaces the single test concentration by a dilution series.

In the next assay the test system is CAOV3. The assay is described as above. The following applies: Gynecologic cancer cell panel viability, ATPlite luminescence, 48 h; series mostly up to 57.5 µM. Put shortly: as §2
For the next assay, the system named is CASKI. The description is as above. The following applies: Gynecologic cancer cell panel viability, ATPlite luminescence, 48 h; series mostly up to 57.5 µM. A digest of the protocol: as §2
In another assay the test system is Es-2. The description is as above. As to conditions: Gynecologic cancer cell panel viability, ATPlite luminescence, 48 h; series mostly up to 57.5 µM. Put shortly: as §2
The subject of the next assay is HeLa. The description is as above. The following applies: Gynecologic cancer cell panel viability, ATPlite luminescence, 48 h; series mostly up to 57.5 µM. A digest of the protocol:
as §2

Another assay deals with Hek293T. The description is as above. As to conditions: Gynecologic cancer cell panel viability, ATPlite luminescence, 48 h, control line for the selectivity index; series mostly up to 57.5 µM. A digest of the protocol: as §2
For another assay, the system named is JEG-3. The assay is described as above. The following applies: Gynecologic cancer cell panel viability, ATPlite luminescence, 48 h; series mostly up to 57.5 µM. Put shortly: as §2
In the next assay the test system is OV90. Described as above. As to conditions: Gynecologic cancer cell panel viability, ATPlite luminescence, 48 h; series mostly up to 57.5 µM. A digest of the protocol: as §2
A further assay relates to PA-1. The description is as above. The following applies: Gynecologic cancer cell panel viability, ATPlite luminescence, 48 h; series mostly up to 57.5 µM. Put shortly:
as §2

The subject of another assay is SKOV3. Described as above. The following applies: Gynecologic cancer cell panel viability, ATPlite luminescence, 48 h; series mostly up to 57.5 µM. A digest of the protocol:
as §2

In the next assay the test system is Tov-21-G. The description is as above. As to conditions: Gynecologic cancer cell panel viability, ATPlite luminescence, 48 h; series mostly up to 57.5 µM. Put shortly: as §2
For another assay, the system named is Tov112D. The assay is described as above. The following applies: Gynecologic cancer cell panel viability, ATPlite luminescence, 48 h; series mostly up to 57.5 µM. Put shortly:
as §2

Assay [1] is described as follows: Drug repurposing screens with cells derived from glioblastoma tumor samples (AID 1345199). Further: nearly all actives have a fitted effect of over 40% in size. Further: potency means the concentration at half of the fitted maximal effect. As to conditions: GBM patient neurospheres viability, ATP luminescence, 48 h. Put shortly:
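Four patient lines of CD133+ GBM neurospheres were screened at several concentrations; hits were retested in those lines plus three slower-growing GBM lines, using 48-hour treatment and ATP-based viability.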

In the next assay the test system is MKL-1. Put plainly: qHTS assay to identify novel small-molecules to repurpose for Merkel cell carcinoma treatment (AID 1296009). Further: nearly all actives have a fitted effect of over 60% in size. As to conditions: MCC and control cell lines, CellTiter-Glo viability, 72 h; series mostly up to 46 µM. Put shortly:
as §1

[2] abbreviates: at 45.9 µM (top of the series), tumour line B.
Where [3] appears, read: at 45.9 µM (top of the series), tumour line D.
[4] abbreviates: at 46.1 µM (top of the series), tumour line C.
[5] abbreviates: at 46 µM (top of the series), tumour line A.
On the % scale 0 is the no-effect control and ±100 the full control effect.

Take `CCCCOCCOCCOCc1cc2c(cc1CCC)OCO2`: the Potency entry in the assay with MCC-13, with MCC-26, in the assay on MKL-2, with UISO, with WaGa and in the assay with C33A was “inactive” throughout. The Potency entry with CAOV3, with CASKI, in the assay with Es-2, with HeLa, with Hek293T and in the assay on JEG-3 was “inactive” in each case. Also, the Potency entry in the assay with OV90, in the assay on PA-1, in the assay on SKOV3, in the assay with Tov-21-G and in the assay with Tov112D was “inactive” in each case. For the same compound, the activity, negative = cell killing in [1] (setting [2]) was -4.83%; in assay [1] (setting [3]) it was 11.7%; in assay [1] (setting [4]), -0.263%; in [1] (at 91.6 µM (top of the series), tumour line B), -11.5%; in assay [1] (at 91.6 µM (top of the series), tumour line D), -27.9%; in assay [1] (at 99.2 µM (top of the series), tumour line C) it was 13.4%. Besides, the Potency in [1] (tumour line A) was 31.6 µM (active).

As for `CN(C)C(=O)Oc1cccc([N+](C)(C)C)c1`, the Potency result in the assay with MCC-13, in the assay on MCC-26, in the assay on MKL-2, in the assay on UISO, in the assay with WaGa and with C33A was “inactive” in each case. Also, the Potency result in the assay with CASKI, in the assay on Es-2, in the assay on Hek293T, with JEG-3, with OV90 and in the assay on PA-1 was “inactive” each time. The Potency result with SKOV3, in the assay with Tov-21-G and in the assay on Tov112D was “inactive” throughout. For the same compound, the activity, negative = cell killing in assay [1] (setting [2]) is -0.104%; in [1] (setting [3]) it was 10.8%; in assay [1] (setting [5]), -24.8%; in assay [1] (setting [4]), -4.3%.

For the compound `CN/C(=C\[N+](=O)[O-])NCCSCc1ccc(CN(C)C)o1`, the Potency entry in the assay on MCC-13, with MCC-26, with MKL-2, in the assay with UISO, with WaGa and with C33A was “inactive” in each case. Further, the Potency result with CAOV3, in the assay with CASKI, with Es-2, with HeLa, with Hek293T and in the assay on JEG-3 was “inactive” throughout. For the same compound, the Potency result in the assay on PA-1 and in the assay on Tov112D was “inactive” in each case. For the same compound, in the assay with OV90, the Potency is 14.1 µM (active). Moreover, the activity, negative = cell killing in [1] (setting [4]) was -1.34%.

In the case of `CCCN(CCC)CCc1cccc2c1CC(=O)N2`, the Potency result in the assay on MCC-13, in the assay on MCC-26, in the assay on MKL-2, with UISO, in the assay with WaGa and in the assay with C33A was “inactive” in each case. Also, the Potency result with CASKI, in the assay with Es-2, in the assay with Hek293T, in the assay with JEG-3, in the assay on OV90 and in the assay with PA-1 was “inactive” each time. Besides, the Potency entry in the assay with SKOV3, in the assay with Tov-21-G and in the assay on Tov112D was “inactive” each time. The activity, negative = cell killing is -4.59% in assay [1] (setting [2]), 4.33% in assay [1] (setting [3]) and 2.12% in [1] (setting [4]).

For `Cc1ccc(Cl)c(Nc2ccccc2C(=O)O)c1Cl`, the Potency entry in the assay on MCC-13, in the assay with MCC-26, with MKL-2, in the assay with UISO, with WaGa and with C33A was “inactive” in each case. Further, the Potency entry in the assay with CAOV3, in the assay with CASKI, in the assay on Es-2, in the assay with HeLa, in the assay with Hek293T and in the assay on JEG-3 was “inactive” throughout. Also, the Potency result in the assay with OV90, in the assay on PA-1, in the assay with SKOV3, with Tov-21-G and in the assay with Tov112D was “inactive” each time. The activity, negative = cell killing in [1] (setting [2]) was -5.7%; in assay [1] (setting [3]) it was -0.35%; in assay [1] (setting [5]), -28.2%; in assay [1] (setting [4]) it was -24.9%.

On to `C[C@]12CC[C@@H]3c4ccc(O)cc4C[C@@H](CCCCCCCCCS(=O)CCCC(F)(F)C(F)(F)F)[C@H]3[C@@H]1CC[C@@H]2O` (stereo partly drawn), for which the Potency result in the assay on MCC-13, in the assay on MCC-26, with MKL-1, in the assay with WaGa, in the assay with C33A and in the assay with CAOV3 was “inactive” in each case. Also, the Potency entry with CASKI, in the assay with Es-2, with HeLa, with Hek293T, in the assay with JEG-3 and with OV90 was “inactive” in each case. Moreover, the Potency result with PA-1, in the assay on SKOV3, with Tov-21-G and with Tov112D was “inactive” throughout. The activity, negative = cell killing in assay [1] (setting [2]) was 11.9%; in assay [1] (setting [3]), -8.98%; in [1] (setting [4]), 16.6%. In [1] (tumour line A), the Potency was 4.47 µM (active).

The record behind these values is PubChem BioAssay (NCATS).
